Laboratory results reported in PubChem BioAssay AID1159580 (chemical genetic matrix, 2015).
Several values for one entry are separate records, joined by “and”; a condition that tells them apart may be missing. Equal entries are not always repeated. Hit rate of the full screen: of about 5,500 compounds, about 2,000 (36%) were called active. Not shown: some 18% with an inconclusive outcome. Cut-off read from the data, not from the text of the source: active = normalized growth mostly below about 0.91 (no sharp cut-off); inconclusive = no clear call, values can overlap the other calls; inactive = mostly above about 0.92. Some of the results follow.

Experiment: chemical genetic growth profiling, strain panel (AID 1159580);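 note: tested at 20 µM; growth read once vehicle control cultures reached saturation at 30 °C; 1 = growth at the plate median or of vehicle wells; lower values mean less growth of the strain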
Settings: S. cerevisiae deletion strains, growth OD

Measured: normalized growth

CCN(CC)CCOc1ccc2c(c1)C(=O)c1cc(OCCN(CC)CC)ccc1-2
inactive: locus YAL013W, strain DEP1, hits give low values 1 | locus YAL021C, strain ccr4, hits give low values 0.962 | locus YAL026C, strain drs2, hits give low values 0.984 | locus YAL030W, strain snc1, hits give low values 1 | locus YBL061C, strain skt5, hits give low values 0.993 | locus YBR009C, strain hhf1, hits give low values 0.993 | locus YBR021W, strain FUR4, hits give low values 1.06 | locus YBR023C, strain chs3, hits give low values 0.98 | locus YBR171W, strain sec66, hits give low values 0.979 | locus YBR229C, strain ROT2, hits give low values 1 | locus YBR231C, strain swc5, hits give low values 0.974 | locus YBR279W, strain paf1, hits give low values 0.981 | locus YCL011C, strain gbp2, hits give low values 0.977 | locus YCL016C, strain dcc1, hits give low values 0.973 | locus YCL029C, strain bik1, hits give low values 0.975 | locus YCL061C, strain MRC1, hits give low values 0.981 | locus YCL069W, strain vba3, hits give low values 0.996 | locus YCR088W, strain abp1, hits give low values 0.984 | locus YDL005C, strain med2, hits give low values 0.966 | locus YDL035C, strain GPR1, hits give low values 0.991 | locus YDL040C, strain nat1, hits give low values 0.986 | locus YDL074C, strain BRE1, hits give low values 0.998 | locus YDL101C, strain DUN1, hits give low values 0.987 | locus YDL134C, strain PPH21, hits give low values 0.994 | locus YDL185W, strain tfp1, hits give low values 0.947 | locus YDL192W, strain arf1, hits give low values 0.984 | locus YDR001C, strain nth1, hits give low values 0.979 | locus YDR069C, strain doa4, hits give low values 0.96 | locus YDR101C, strain arx1, hits give low values 0.991 | locus YDR137W, strain rgp1, hits give low values 0.998 | locus YDR150W, strain NUM1, hits give low values 0.973 | locus YDR159W, strain sac3, hits give low values 1 | locus YDR162C, strain NBP2, hits give low values 1.02 | locus YDR195W, strain ref2 0.96 | locus YDR297W, strain sur2, hits give low values 0.997 | locus YDR318W, strain mcm21, hits give low values 0.98 | locus YDR334W, strain swr1, hits give low values 0.975 | locus YDR335W, strain msn5, hits give low values 0.989 | locus YDR388W, hits give low values 0.983 | locus YDR392W, strain spt3, hits give low values 0.807 | locus YDR502C, strain sam2, hits give low values 0.99 | locus YEL003W, strain gim4, hits give low values 0.99 | locus YEL037C, strain rad23, hits give low values 0.994 | locus YEL061C, strain CIN8 (second series), hits give low values 0.986 | locus YEL061C, strain CIN8, hits give low values 0.997 | locus YER015W, strain faa2, hits give low values 0.991 | locus YER016W, strain bim1, hits give low values 0.957 | locus YER110C, hits give low values 0.962 | locus YER111C, strain swi4, hits give low values 0.971 | locus YER155C, strain BEM2 (second series), hits give low values 0.937 | locus YER155C, strain BEM2, hits give low values 1 | locus YER167W, strain BCK2, hits give low values 0.982 | locus YFR010W, strain ubp6, hits give low values 0.992 | locus YGL078C, strain dbp3, hits give low values 0.98 | locus YGL086W, strain mad1, hits give low values 0.993 | locus YGL167C, strain pmr1, hits give low values 0.982 | locus YGL173C, strain kem1, hits give low values 0.978 | locus YGL227W, strain vid30, hits give low values 0.978 | locus YGL240W, strain doc1, hits give low values 0.983 | locus YGL248W, strain PDE1, hits give low values 1 | locus YGL253W, strain hxk2, hits give low values 0.983 | locus YGR078C, strain PAC10, hits give low values 0.996 | locus YGR135W, strain pre9, hits give low values 1.02 | locus YGR229C, strain SMI1, hits give low values 1.04 | locus YGR252W, strain gcn5, hits give low values 0.99 | locus YHR013C, strain ard1, hits give low values 0.933 | locus YHR027C, strain rpn1, hits give low values 0.979 | locus YHR030C, strain SLT2, hits give low values 0.977 and 0.988 | locus YHR079C, strain IRE1 (second series), hits give low values 0.989 | locus YHR079C, strain IRE1, hits give low values 0.977 | locus YHR094C, strain hxt1, hits give low values 0.972 | locus YHR129C, strain ARP1, hits give low values 0.998 | locus YHR142W, strain chs7, hits give low values 0.99 | locus YHR200W, strain rpn10, hits give low values 0.98 | locus YIL066C, strain RNR3, hits give low values 0.99 | locus YIL073C, strain SPO22, hits give low values 0.948 | locus YIL125W, strain kgd1, hits give low values 0.981 | locus YIR030C, strain dcg1, hits give low values 0.991 | locus YJL092W, strain hpr5, hits give low values 0.987 | locus YJL095W, strain BCK1 (second series), hits give low values 0.983 | locus YJL095W, strain BCK1, hits give low values 1 and 0.986 | locus YJL115W, strain asf1, hits give low values 0.98 | locus YJL129C, strain trk1, hits give low values 0.974 | locus YJL134W, strain LCB3, hits give low values 0.989 | locus YJL154C, strain vps35, hits give low values 0.979 | locus YJL164C, strain tpk1, hits give low values 0.993 | locus YJL166W, strain qcr8, hits give low values 0.984 | locus YJL168C, strain set2, hits give low values 0.983 | locus YJL187C, strain SWE1 (second series), hits give low values 0.983 | locus YJL187C, strain SWE1, hits give low values 0.981 | locus YJR043C, strain POL32, hits give low values 1.01 | locus YJR066W, strain TOR1, hits give low values 0.965
